# From PubChem BioAssay
# Dicer processing = inhibitors of human Dicer processing of pre-microRNA; Q9UPY3; z-score at 25 µM; 47,000 compounds, 6% hits; cat-ELCCA pre-miR-21 Dicer processing, chemiluminescence; active compounds read high; AID 1347074; in the data active = z-score above about 3, passing the limit was not always enough;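 note: plate controls were vehicle for no effect and no enzyme for full effect; higher signal means more uncleaved substrate so more Dicer inhibition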
# * = called active by the depositor. Many of the other results were omitted from the sample, so hits are more common in it than they were.
SMILES,Dicer processing
N#CC(C#N)=NNc1ccc(F)c(F)c1F,2.7
O=C(Cc1ccccc1)OC1=C(c2ccccc2)C(=O)c2ccccc21,-0.72
COc1ccc(CN2CCN(Cc3ccc(Br)cc3)CC2)cc1,-0.08
CC(Nc1ccc([N+](=O)[O-])c2cccnc12)C12CC3CC(CC(C3)C1)C2 (configuration not stated),-0.7
CCCc1cc(=O)oc2cc(OC(=O)N(C)C)ccc12,0.68
O=c1cccc2n1CC1CC2CN(c2nc(Cl)nc(NCCN3CCOCC3)n2)C1 (configuration not stated),0.1
O=S(=O)(c1ccc(O)cc1)c1ccc(O)cc1,3.5*
O=c1c2ccccc2nc(/C=C/c2ccc([N+](=O)[O-])o2)n1-c1ccccc1Cl,-0.34
Clc1ccc(CCNCc2ccncc2)cc1,0.81
C=CCC1(CC(C)C)C(=O)NC(=O)NC1=O,0.12
Cc1nn2cc(C#N)c(N)nc2c1-c1ccccc1,1.4
Cc1ccc(NC2=NCCS2)c(C)c1,1.6
CCCCCCn1c(N)c(C(=O)OCC)c2nc3ccccc3nc21,-2.6
C[C@]12CC[C@H](O)C[C@H]1CC[C@@H]1[C@@H]2C[C@@H](O)[C@]2(C)[C@@H](C3=CC(=O)OC3)CC[C@]12O,4.5*
C[C@]12Cc3cn4c(nc3C=C1CCC1C2CC[C@@]2(C)[C@H]1CC[C@@]2(O)C#N)nc1ccccc14 (some centres not stated),-0.88
Nc1ccc(Cc2ccc(N)cc2)cc1,7.6*
CCc1c(C(=O)OC)c2cc(O)ccc2n1Cc1ccccc1,-0.36
CCOc1ccccc1Oc1coc2cc(OC(=O)N(C)C)ccc2c1=O,3.4*
Cc1oc2cc(OC(=O)N(C)C)ccc2c(=O)c1Oc1ccccc1Br,1.2
Cc1cc(=O)oc2cc(OC(=O)N(C)C)c(Cl)cc12,3.6*
COc1ccc2c(CCN)c[nH]c2c1,-0.58
CC(C)C1(C)N=C(c2ncccc2C(=O)O)NC1=O (configuration not stated),3.2*
O=C1NC(=S)NC(=O)C1=Cc1ccc([N+](=O)[O-])s1,2.3
